Reference: PubChem BioAssay AID434961 (Broad Institute, 2010)
The campaign covered roughly 7,700 compounds. About 15 (0.2%) were called active. Inconclusive results (about 6%) are left out. Only a selection was taken, and actives are over-represented in it overall. A number with no mark means an inactive call.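 The calls were made as follows: active = more than half of replicate wells with inhibition above about 18% (limit read from the data, passing the limit was not always enough); inconclusive = exactly half of replicate wells above that limit; inactive = fewer than half of replicates above it.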

target: Regulator of chromosome condensation (Homo sapiens) + GTP-binding nuclear protein Ran (Homo sapiens) + Importin subunit beta-1 (Homo sapiens) (UniProt P18754+P62826+Q14974); test: inhibitors of Ran–importin-beta complex formation, primary screen, biochemical, CFP-Ran/YFP-importin-beta FRET, RCC1, cell-free (AID 434961); details: stronger effect = higher value, concentration not given here;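 also: 0% = DMSO wells and 100% inhibition = RanGDP control wells on each plate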

Question: Which inhibition does the source give for CC(C)NC(=O)N(C)C[C@@H]1Oc2c(NC(=O)C3CCOCC3)cccc2C(=O)N([C@H](C)CO)C[C@H]1C here?
Answer: Its inhibition is -0.0599%.

Question: Which inhibition does the source give for C[C@H](CO)N1C[C@H](C)[C@H](CN(C)C(=O)OCc2ccccc2)OCc2cn(nn2)CCCC1=O here?
Answer: The inhibition was 1.83%.

Question: How did the inhibition turn out when C[C@@H]1CN([C@@H](C)CO)C(=O)Cc2cc(NS(=O)(=O)c3cn(C)cn3)ccc2O[C@@H]1CN(C)C(=O)Nc1ccc(F)cc1 was run?
Answer: Its inhibition is -4.41%.

Question: C[C@H]1CN([C@@H](C)CO)C(=O)c2cc(NC(=O)CCC(F)(F)F)ccc2O[C@H]1CN(C)C(=O)Nc1ccccc1 was tested. Which inhibition did it give?
Answer: The inhibition was 1.36%.

Question: Which inhibition does the source give for C[C@@H]1CN([C@@H](C)CO)C(=O)c2cc(NC(=O)CCCN(C)C)ccc2O[C@@H](C)CCCCO[C@H]1CN(C)Cc1ccc2c(c1)OCO2 here?
Answer: Its inhibition is 7.22%.

Question: With C[C@@H]1CN([C@@H](C)CO)C(=O)c2cccc(NC(=O)Nc3ccc(C(F)(F)F)cc3)c2O[C@H]1CN(C)C(=O)Nc1ccc(F)cc1 as the compound, how does the inhibition read?
Answer: The inhibition was 1.42%.

Question: How did the inhibition turn out when C[C@H]1CCCCO[C@H](CN(C)Cc2ccc(C(=O)O)cc2)[C@@H](C)CN([C@@H](C)CO)C(=O)c2cc(NC(=O)Nc3ccc(F)cc3)ccc2O1 was run?
Answer: Its inhibition is 5.7%.

Question: C[C@@H]1CN([C@@H](C)CO)C(=O)c2cc(NS(=O)(=O)c3cccs3)ccc2O[C@@H](C)CCCCO[C@@H]1CN(C)C was tested. Which inhibition did it give?
Answer: The inhibition was -3.73%.

Question: Which inhibition does the source give for COc1ccc(S(=O)(=O)Nc2ccc3c(c2)C(=O)N([C@@H](C)CO)C[C@@H](C)[C@@H](CN(C)S(=O)(=O)c2cccs2)O3)cc1 here?
Answer: The inhibition was -0.91%.

Question: With C[C@H](CO)N1C[C@H](C)[C@H](CN(C)C(=O)Nc2cccc3ccccc23)OCCCC[C@H](C)Oc2ccc(NC(=O)c3ccncc3)cc2C1=O as the compound, how does the inhibition read?
Answer: Its inhibition is 0.239%.

Question: For C[C@@H]1CN([C@H](C)CO)C(=O)c2cc(NS(C)(=O)=O)ccc2O[C@@H](C)CCCCO[C@@H]1CN(C)Cc1ccncc1, which inhibition is on record?
Answer: The inhibition was 30% (active).

Question: With C[C@H](CO)N1C[C@H](C)[C@H](CN(C)Cc2ccc3c(c2)OCO3)Oc2ccc(NC(=O)Nc3ccc(F)cc3)cc2CC1=O as the compound, how does the inhibition read?
Answer: The inhibition was 1.05%.

Question: C[C@H](CO)N1C[C@H](C)[C@H](CN(C)S(=O)(=O)c2cn(C)cn2)Oc2ccc(N(C)C)cc2CC1=O was tested. Which inhibition did it give?
Answer: The inhibition was -2.21%.

Question: Cc1noc(C)c1NC(=O)Nc1ccc2c(c1)C(=O)N([C@H](C)CO)C[C@H](C)[C@H](CN(C)C(=O)Nc1c(C)noc1C)OCCCC[C@H](C)O2 was tested. Which inhibition did it give?
Answer: The inhibition was -1.94%.

Question: How did the inhibition turn out when COc1ccc(CN(C)C[C@H]2Oc3ccc(NC(=O)Nc4c(C)noc4C)cc3CC(=O)N([C@H](C)CO)C[C@@H]2C)cc1 was run?
Answer: The inhibition was -6.52%.

Question: How did the inhibition turn out when C[C@@H]1CCCCO[C@@H](CN(C)S(=O)(=O)c2cccs2)[C@H](C)CN([C@H](C)CO)C(=O)c2cc(NS(C)(=O)=O)ccc2O1 was run?
Answer: Its inhibition is -1.23%.

Question: Cc1noc(C)c1NC(=O)N(C)C[C@@H]1Oc2ccc(NC(=O)Cc3ccccc3)cc2C(=O)N([C@@H](C)CO)C[C@H]1C was tested. Which inhibition did it give?
Answer: Its inhibition is 6.07%.

Question: How did the inhibition turn out when C[C@@H]1CCCCO[C@@H](CN(C)C(=O)CCC(F)(F)F)[C@@H](C)CN([C@@H](C)CO)C(=O)c2cc(NS(=O)(=O)c3cccs3)ccc2O1 was run?
Answer: The inhibition was 5.99%.

Question: Which inhibition does the source give for CNC[C@H]1OCCCC[C@H](C)Oc2ccc(NS(=O)(=O)c3cccs3)cc2C(=O)N([C@@H](C)CO)C[C@@H]1C here?
Answer: The inhibition was 1.28%.

Question: For C[C@@H]1CCCCO[C@@H](CN(C)C(=O)CCC(F)(F)F)[C@@H](C)CN([C@@H](C)CO)C(=O)c2cc(NC(=O)CCC(F)(F)F)ccc2O1, which inhibition is on record?
Answer: The inhibition was 17.9% (active).

Question: Cc1noc(C)c1NC(=O)N(C)C[C@@H]1Oc2c(NC(=O)c3ccc(-c4nccs4)cc3)cccc2C(=O)N([C@@H](C)CO)C[C@@H]1C was tested. Which inhibition did it give?
Answer: The inhibition was -3.18%.

Question: For C[C@H]1CN([C@@H](C)CO)C(=O)c2cccc(NS(=O)(=O)c3ccc(Cl)cc3)c2O[C@H]1CN(C)S(=O)(=O)c1cn(C)cn1, which inhibition is on record?
Answer: Its inhibition is -0.913%.

Question: With C[C@@H]1CN([C@@H](C)CO)C(=O)c2cc(NS(=O)(=O)c3ccccc3)ccc2O[C@@H](C)CCCCO[C@H]1CN(C)Cc1ccncc1 as the compound, how does the inhibition read?
Answer: The inhibition was -2.17%.

Question: For C[C@@H]1CN([C@H](C)CO)C(=O)c2cc(NC(=O)C3CC3)ccc2O[C@H]1CN(C)Cc1ccc(Cl)c(Cl)c1, which inhibition is on record?
Answer: The inhibition was 0.993%.

Question: How did the inhibition turn out when C[C@@H]1CN([C@H](C)CO)C(=O)c2cc(NS(=O)(=O)c3cn(C)cn3)ccc2O[C@H]1CN(C)C(=O)Nc1ccc(F)cc1 was run?
Answer: Its inhibition is 9.51%.

Question: C[C@H](CO)N1C[C@H](C)[C@H](CN(C)C(=O)c2ccccc2)OCc2cnnn2CCCC1=O was tested. Which inhibition did it give?
Answer: The inhibition was 3.45%.

Question: For C[C@H]1CN([C@@H](C)CO)C(=O)Cc2cc(NC(=O)C3CC3)ccc2O[C@@H]1CN(C)C(=O)Nc1ccccc1, which inhibition is on record?
Answer: The inhibition was -14.8%.

Question: With Cc1noc(C)c1S(=O)(=O)Nc1cccc2c1O[C@H](CN(C)C)[C@H](C)CN([C@H](C)CO)C2=O as the compound, how does the inhibition read?
Answer: Its inhibition is 5.73%.

Question: C[C@H]1CN([C@@H](C)CO)C(=O)c2cccc(NS(=O)(=O)c3ccc(Cl)cc3)c2O[C@@H]1CN(C)C(=O)Nc1ccc(F)cc1 was tested. Which inhibition did it give?
Answer: The inhibition was 0.723%.

Question: Cc1noc(C)c1NC(=O)N(C)C[C@@H]1OCCCC[C@@H](C)Oc2ccc(NC(=O)Cc3ccccc3)cc2C(=O)N([C@@H](C)CO)C[C@@H]1C was tested. Which inhibition did it give?
Answer: Its inhibition is 4.99%.

Question: C[C@H](CO)N1C[C@H](C)[C@@H](CN(C)C(=O)NC2CCCCC2)Oc2c(NS(=O)(=O)c3ccccc3)cccc2C1=O was tested. Which inhibition did it give?
Answer: Its inhibition is 1.49%.

Question: With C[C@H]1CN([C@@H](C)CO)C(=O)c2cccc(NS(=O)(=O)c3ccc(Cl)cc3)c2O[C@H]1CN(C)Cc1ccncc1 as the compound, how does the inhibition read?
Answer: Its inhibition is -0.815%.

Question: C[C@H]1CN([C@@H](C)CO)C(=O)c2cccc(NS(C)(=O)=O)c2O[C@H]1CN(C)Cc1ccncc1 was tested. Which inhibition did it give?
Answer: Its inhibition is 7.75%.

Question: How did the inhibition turn out when COc1ccc(CN(C)C[C@H]2Oc3ccc(NC(=O)Nc4ccc(C(F)(F)F)cc4)cc3C(=O)N([C@H](C)CO)C[C@H]2C)cc1 was run?
Answer: Its inhibition is -1.47%.

Question: Cc1noc(C)c1S(=O)(=O)Nc1ccc2c(c1)CC(=O)N([C@H](C)CO)C[C@H](C)[C@H](CN(C)C(=O)Nc1cccc3ccccc13)O2 was tested. Which inhibition did it give?
Answer: The inhibition was 5.9%.

Question: How did the inhibition turn out when C[C@@H]1CCCCO[C@H](CN(C)C)[C@@H](C)CN([C@H](C)CO)C(=O)c2cc(NC(=O)Cc3ccccc3)ccc2O1 was run?
Answer: Its inhibition is -1.13%.

Question: C[C@@H]1CN([C@@H](C)CO)C(=O)c2cccc(NS(=O)(=O)c3cccs3)c2O[C@@H]1CN(C)Cc1ccc(C(=O)O)cc1 was tested. Which inhibition did it give?
Answer: Its inhibition is -3.95%.

Question: For Cc1ccc(S(=O)(=O)Nc2ccc3c(c2)CC(=O)N([C@H](C)CO)C[C@@H](C)[C@@H](CN(C)C(=O)Nc2c(C)noc2C)O3)cc1, which inhibition is on record?
Answer: The inhibition was 1.18%.

Question: Which inhibition does the source give for C[C@H]1CN([C@@H](C)CO)C(=O)c2cccc(NC(=O)c3cnccn3)c2O[C@@H]1CN(C)C(=O)Nc1ccccc1 here?
Answer: The inhibition was -1.79%.

Question: C[C@H]1CCCCO[C@H](CN(C)C(=O)C2CCCCC2)[C@@H](C)CN([C@@H](C)CO)C(=O)c2cc(NS(=O)(=O)c3cccs3)ccc2O1 was tested. Which inhibition did it give?
Answer: Its inhibition is 2.26%.

Question: Which inhibition does the source give for C[C@@H]1CN([C@H](C)CO)C(=O)c2cc(NC(=O)c3ccncc3)ccc2O[C@@H](C)CCCCO[C@H]1CN(C)Cc1ccc(C(=O)O)cc1 here?
Answer: Its inhibition is -0.563%.

Question: Which inhibition does the source give for COc1ccc(NC(=O)Nc2ccc3c(c2)C(=O)N([C@H](C)CO)C[C@H](C)[C@@H](CN(C)C)O3)cc1 here?
Answer: The inhibition was -2.6%.

Question: With COc1ccc(CN(C)C[C@@H]2Oc3c(NS(=O)(=O)c4ccc(OC)cc4)cccc3C(=O)N([C@@H](C)CO)C[C@H]2C)cc1 as the compound, how does the inhibition read?
Answer: Its inhibition is 0.462%.

Question: C[C@@H]1CCCCO[C@@H](CN(C)C(=O)Nc2cccc3ccccc23)[C@@H](C)CN([C@@H](C)CO)C(=O)c2cc(N(C)C)ccc2O1 was tested. Which inhibition did it give?
Answer: Its inhibition is 2.86%.

Question: How did the inhibition turn out when Cc1noc(C)c1NC(=O)N(C)C[C@H]1Oc2c(NS(=O)(=O)c3ccccc3)cccc2C(=O)N([C@H](C)CO)C[C@@H]1C was run?
Answer: Its inhibition is 4.19%.

Question: Which inhibition does the source give for C[C@H]1CN([C@@H](C)CO)C(=O)CCCn2cc(nn2)CO[C@H]1CN(C)S(=O)(=O)c1ccc(Oc2ccccc2)nc1 here?
Answer: The inhibition was 0.77%.

Question: With C[C@@H]1CCCCO[C@@H](CN(C)Cc2ccccc2)[C@H](C)CN([C@@H](C)CO)C(=O)c2cc(NS(=O)(=O)c3ccccc3)ccc2O1 as the compound, how does the inhibition read?
Answer: The inhibition was 1.85%.

Question: With C[C@@H]1CN([C@@H](C)CO)C(=O)c2cc(NS(=O)(=O)c3cccs3)ccc2O[C@@H]1CN(C)C(=O)Nc1ccc(F)cc1 as the compound, how does the inhibition read?
Answer: The inhibition was -0.701%.

Question: How did the inhibition turn out when C[C@@H]1CN([C@H](C)CO)C(=O)c2cc(NC(=O)c3ccncc3)ccc2O[C@@H](C)CCCCO[C@H]1CN(C)S(=O)(=O)c1ccc(F)cc1 was run?
Answer: The inhibition was 0.556%.

Question: Which inhibition does the source give for COc1ccc(NC(=O)Nc2ccc3c(c2)C(=O)N([C@@H](C)CO)C[C@H](C)[C@H](CN(C)C)O3)cc1 here?
Answer: The inhibition was 4.32%.

Question: How did the inhibition turn out when C[C@@H]1CCCCO[C@@H](CN(C)C(=O)C2CCCCC2)[C@@H](C)CN([C@@H](C)CO)C(=O)c2cc(NC(=O)Nc3ccccc3)ccc2O1 was run?
Answer: The inhibition was -1.24%.

Question: For COc1ccc(NC(=O)Nc2ccc3c(c2)C(=O)N([C@H](C)CO)C[C@@H](C)[C@@H](CN(C)S(=O)(=O)c2cn(C)cn2)O3)cc1, which inhibition is on record?
Answer: The inhibition was 0.222%.

Question: Which inhibition does the source give for C[C@H]1CN([C@@H](C)CO)C(=O)c2cccc(NC(=O)C3CCOCC3)c2O[C@H]1CN(C)Cc1ccc(Oc2ccccc2)cc1 here?
Answer: Its inhibition is 5.74%.

Question: How did the inhibition turn out when C[C@@H]1CN([C@@H](C)CO)C(=O)c2cc(NC(=O)Nc3ccc4c(c3)OCO4)ccc2O[C@@H]1CN(C)C was run?
Answer: Its inhibition is -2.36%.

Question: With C[C@H]1CCCCO[C@@H](CN(C)S(=O)(=O)c2ccccc2)[C@@H](C)CN([C@@H](C)CO)C(=O)c2cc(N(C)C)ccc2O1 as the compound, how does the inhibition read?
Answer: Its inhibition is 1.05%.
